Here are results for 40 sequences from the OligoGym collection.
Note: reference of the scale not given here.

In the first test the target is SRC. As to the kind of experiment: pooled miR-30 sensor sort-seq; sequence = guide strand. To be noted: shRNA.
TTTCGTGGTCTCACTTTCTCGC returned a sensor-assay potency score (higher = more potent) of 0.127.

Take TGAAACCACAGCATACAACTGC: the sensor-assay potency score (higher = more potent) was determined as 0.358.

For TGTGTTGTTGACAATCTGGAGC, the sensor-assay potency score (higher = more potent) was -0.666.

TTGAAGGACAGGTCTGTCTCCG had a sensor-assay potency score (higher = more potent) of 0.367.

TCGTGGTCTCACTTTCTCGCAC returned a sensor-assay potency score (higher = more potent) of -0.731.

For the sequence TCATTGTCTTCAATGAGCCGAG, the sensor-assay potency score (higher = more potent) was -0.463.

TCTCGCACGAGGAAGGTCCCTC displayed a sensor-assay potency score (higher = more potent) of -0.579.

The next test concerns the target SREBF2. The test is described as above. As to conditions: shRNA.
Turning to TTTGATGTAATCAATGGCCTTC, the sensor-assay potency score (higher = more potent) turned out to be 0.209.

On to TTAGCTTCGTCTTCAAAGCCTG, for which the sensor-assay potency score (higher = more potent) was -0.243.

Consider TTTATGATTGACCTGCTGCAAG, for which the sensor-assay potency score (higher = more potent) was -1.02.

For the sequence TAGCTTCGTCTTCAAAGCCTGC, the sensor-assay potency score (higher = more potent) was -1.4.

Consider TTGATTACTGACAAATTGCAGC, for which the sensor-assay potency score (higher = more potent) is -0.488.

In the case of ATTACTGACAAATTGCAGCATC, the sensor-assay potency score (higher = more potent) is -0.795.

Consider TCGAATGACAGGACACTGCGGC, for which the sensor-assay potency score (higher = more potent) was -0.313.

For the sequence TTCACAGCTCTCTTCTTCCTGG, the sensor-assay potency score (higher = more potent) worked out at 0.117.

In the case of TCATGCAGGAACACCTTGCGGT, the sensor-assay potency score (higher = more potent) was found to be 0.123.

In turn, TAAAATGAGAGCGCACAGCTGC displayed a sensor-assay potency score (higher = more potent) of -0.945.

Take TTAACAATCATCTGCTGGCAGT: the sensor-assay potency score (higher = more potent) is -1.13.

A further test has as its target SRPK1. Described as above. To be noted: shRNA.
On to TTCGCTTCTCTAGTAATTCTGC, for which the sensor-assay potency score (higher = more potent) worked out at 0.131.

TTCCATAAGCGTTTGATCCTGG gave a sensor-assay potency score (higher = more potent) of 0.385.

As to TAGTTGAACAACCATTTCTCTA, the sensor-assay potency score (higher = more potent) is -1.08.

On to TATGTGTTCCATTAACTCCTGA, for which the sensor-assay potency score (higher = more potent) was -0.508.

Sequence TTTAAAGTCATCTAGTAGTTGA gave a sensor-assay potency score (higher = more potent) of -0.439.

TATTCTTTGACATTTTGTCAGC showed a sensor-assay potency score (higher = more potent) of -0.83.

TAACTTTCGGATCACATGGTAT yielded a sensor-assay potency score (higher = more potent) of -1.15.

On to TACAATAATCATTAGGATCTTC, for which the sensor-assay potency score (higher = more potent) was -0.347.

TTTGATGATCCACTTGAGCAGA: the sensor-assay potency score (higher = more potent) is -0.465.

TAGCATTATGTAGATCCTCTTT came in with a sensor-assay potency score (higher = more potent) of -0.224.

Regarding ATCTAGTAGTTGAACAACCATT, the sensor-assay potency score (higher = more potent) is -1.39.

For TTATAGGTGTACAAGAGTCTGT, the sensor-assay potency score (higher = more potent) was -0.536.

The target of another test is SRSF11. The test is described as above. To be noted: shRNA.
The sequence TTCTTTACTAGAGGTATCCGAT came in with a sensor-assay potency score (higher = more potent) of -0.524.

Consider TACATCTTTATCACTCTCTGAT, for which the sensor-assay potency score (higher = more potent) was found to be 0.584.

The sequence TATCTGGTTCTATAGCAGCAGA gave a sensor-assay potency score (higher = more potent) of -1.33.

TTGCACTTCTAGAACGTCTGGC returned a sensor-assay potency score (higher = more potent) of 0.928.

With TAACAGGAGCTTTATAACCATT, the sensor-assay potency score (higher = more potent) is -1.45.

TTTGTCTTTATCTTTCTTCTTC gave a sensor-assay potency score (higher = more potent) of 0.407.

The sequence TAGAACGTGATCTTGATCTTGA yielded a sensor-assay potency score (higher = more potent) of 0.589.

As for TAAGCTTCAGCAACTGATCTGC, the sensor-assay potency score (higher = more potent) stood at 0.509.

With TCTTCTTGCTTGTTGATCGTTC, the sensor-assay potency score (higher = more potent) is 0.0447.

TTCCTCTTCATCATAATCCCGT: the sensor-assay potency score (higher = more potent) turned out to be 0.0321.
